# Structures can show the parent of a compound that is named as a salt. ± gives the standard deviation of the averaged measurements.
# Key:
# [1] = system: DLD1; assay: cell viability (CellTiter-Glo) relative to plate median (fraction of plate median); higher = more viable cells; conditions: 10 µM, treatment time 24 h
# Summary of the method: (§1)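 Reporter and viability luminescence were measured in colorectal cancer cells stably carrying lentiviral TCF/Wnt firefly luciferase reporters. The cells were exposed to kinase inhibitor library compounds at a final 10 µM for 24 h, starting 24 h after seeding in 384-well plates. Each well was normalised to the plate median (webcellHTS2, additive, no log transformation), and two independent replicates were averaged.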
# [2] = system: HCT116; assay: as above; conditions: 10 µM; treatment time 24 h; reporter: TCF4/Wnt
# Summary of the method: as §1
# [3] = system: SW480; assay: as above; conditions: 10 µM; treatment time 24 h; reporter: 7TFP
# Summary of the method: as §1
# [4] = system: DLD1; assay: TCF/Wnt firefly luciferase reporter signal relative to plate median (fraction of plate median); higher = higher Wnt reporter signal; conditions: 10 µM, treatment time 24 h
# Summary of the method: as §1
# [5] = system: HCT116; assay: as above; conditions: 10 µM; treatment time 24 h; reporter: TCF4/Wnt
# Summary of the method: as §1
# [6] = system: SW480; assay: as above; conditions: 10 µM; treatment time 24 h; reporter: 7TFP
# Summary of the method: as §1
Structure (SMILES),cell viability ([1]; reporter: 7TFP),cell viability ([1]; reporter: TCF4/Wnt),cell viability [2],cell viability [3],TCF/Wnt firefly luciferase reporter signal ([4]; reporter: 7TFP),TCF/Wnt firefly luciferase reporter signal ([4]; reporter: TCF4/Wnt),TCF/Wnt firefly luciferase reporter signal [5],TCF/Wnt firefly luciferase reporter signal [6]
COc1cc2ncnc(Nc3ccc(O)c(Br)c3)c2cc1OC,1.04 ± 0.13,0.98 ± 0.029,1.13 ± 0.28,1.01,1.11 ± 0.021,0.832 ± 0.11,1.11 ± 0.17,1.17 ± 0.014
Cn1c(=O)c(F)c(Nc2ccc(I)cc2F)c2c(=O)n(C[C@@H](O)CO)cnc21,1.24 ± 0.05,1.2,0.9705 ± 0.0035,1.18 ± 0.035,1.66 ± 0.057,1.61 ± 0.62,1.31 ± 0.42,2.19 ± 0.11
C[C@@H]1COC(Nc2ccc3ncnc(Nc4ccc(OCc5nccs5)c(Cl)c4)c3c2)=N1,0.932 ± 0.12,0.973 ± 0.028,1.055 ± 0.0071,0.988 ± 0.031,1.14 ± 0.18,1.51 ± 0.45,1.52 ± 0.042,1.22 ± 0.25
Cc1ccc(NC(=O)c2ccc(CN3CCN(C)CC3)cc2)cc1Nc1nccc(-c2cccnc2)n1 [Imatinib (Gleevec)],1.05 ± 0.099,1.035 ± 0.0071,0.993 ± 0.024,0.986 ± 0.011,1.65 ± 0.057,1.55 ± 0.11,1.42 ± 0.23,1.39 ± 0.22
Cc1ccc(NC(=O)c2ccc(CN3CCN(C)CC3)cc2)cc1Nc1nc(-c2cccnc2)cs1 [Masitinib (AB1010)],0.896 ± 0.073,1 ± 0.037,0.969 ± 0.037,0.993 ± 0.053,0.821 ± 0.019,1.25 ± 0.078,0.632 ± 0.1,1.01 ± 0.071
"Cc1cc(Nc2cc(N3CCN(C)CC3)nc(Sc3ccc(NC(=O)C4CC4)cc3)n2)n[nH]1 [VX-680 (MK-0457, Tozasertib)]",1.12 ± 0.18,0.975 ± 0.078,1.02 ± 0.028,1.16 ± 0.021,0.773 ± 0.0014,0.776 ± 0.057,1.56 ± 0.13,1.11 ± 0.23
NC(=O)c1ccc(N(C(N)=O)c2c(F)cccc2F)nc1-c1ccc(F)cc1F,0.966 ± 0.016,1.045 ± 0.0071,1.13 ± 0.085,0.91 ± 0.025,0.904 ± 0.019,0.756 ± 0.0014,0.921 ± 0.071,0.752 ± 0.08
CC(=O)Nc1nc(C)c(-c2ccc(Cl)c(S(=O)(=O)NCCO)c2)s1,0.939 ± 0.13,0.947 ± 0.0014,0.974 ± 0.051,1.1,0.9 ± 0.037,1 ± 0.08,1.09 ± 0.085,0.944 ± 0.033
CCCNC(=O)Nc1ccc(Oc2ncnc3cc(OC)c(OC)cc23)cc1Cl,1.15 ± 0.085,1.02 ± 0.03,1.15 ± 0.035,0.9145 ± 0.005,1.2 ± 0.085,1.11 ± 0.085,1.04 ± 0.042,0.975 ± 0.14
C[C@@H](Oc1cc(-n2cnc3ccc(CN4CCN(C)CC4)cc32)sc1C(N)=O)c1ccccc1C(F)(F)F,0.905 ± 0.036,0.934 ± 0.033,0.782 ± 0.0057,1.05 ± 0.057,0.726 ± 0.15,0.565 ± 0.17,0.335 ± 0.045,0.941 ± 0.11
FC(F)c1nc2ccccc2n1-c1nc(N2CCOCC2)nc(N2CCOCC2)n1,0.82 ± 0.08,0.835 ± 0.016,0.829 ± 0.042,1.065 ± 0.0071,0.673 ± 0.019,0.891 ± 0.11,1.01 ± 0.061,1.03 ± 0.17
CC(C)(C)c1nc(-c2cccc(NS(=O)(=O)c3c(F)cccc3F)c2F)c(-c2ccnc(N)n2)s1,1 ± 0.051,0.981 ± 0.042,1.055 ± 0.0071,1.06 ± 0.064,1.18 ± 0.071,1.05 ± 0.05,0.931 ± 0.47,1.75 ± 0.014
CN(C)C/C=C/C(=O)Nc1cc2c(Nc3ccc(F)c(Cl)c3)ncnc2cc1O[C@H]1CCOC1 [Afatinib (BIBW2992)],0.916 ± 0.074,0.843 ± 0.0092,0.635 ± 0.19,1.18 ± 0.042,0.292 ± 0.089,0.407 ± 0.0014,0.131 ± 0.091,0.447 ± 0.19
Nc1nc(Nc2ccc(S(N)(=O)=O)cc2)nn1C(=O)c1c(F)cccc1F,1.01 ± 0.14,1.05 ± 0.076,0.71 ± 0.11,1.24 ± 0.071,0.811 ± 0.057,1.59 ± 0.69,0.284 ± 0.018,1.09 ± 0.13
COc1cc(Nc2ncc3c(n2)-c2ccc(Cl)cc2C(c2c(F)cccc2OC)=NC3)ccc1C(=O)O [MLN8237 (Alisertib)],0.987 ± 0.047,0.95 ± 0.067,0.954 ± 0.12,0.943 ± 0.014,1.08 ± 0.014,1.16 ± 0.16,1.01 ± 0.12,0.974 ± 0.066
N=C(N)NC(=N)NCCc1ccccc1 [Phenformin hydrochloride],1.185 ± 0.0071,1.06 ± 0.057,1.21 ± 0.18,0.923 ± 0.086,1.26 ± 0.12,1.21 ± 0.27,1.3 ± 0.51,1.17 ± 0.21
Cc1cnc(Nc2ccc(N3CCN(C)CC3)cc2)nc1Nc1cccc(S(=O)(=O)NC(C)(C)C)c1,0.833 ± 0.04,0.912 ± 0.18,0.514 ± 0.17,0.702 ± 0.18,1.37 ± 0.2,2.17 ± 0.035,2.98 ± 0.97,0.613 ± 0.3
Cc1ccc(NC(=O)c2ccc(CN3CCN(C)CC3)cc2)cc1Nc1nccc(-c2cccnc2)n1 [Imatinib Mesylate],0.9835 ± 0.0064,0.907 ± 0.17,0.91 ± 0.024,0.984 ± 0.066,2.07 ± 0.14,1.51 ± 0.4,1.32 ± 0.47,1.73 ± 0.15
CCn1nnc2c(N3CCOCC3)nc(-c3ccc(NC(=O)Nc4ccc(C(=O)N5CCN(C)CC5)cc4)cc3)nc21,1.21 ± 0.16,1.09 ± 0.092,0.683 ± 0.11,1.14 ± 0.028,0.633 ± 0.025,1.19 ± 0.042,0.59 ± 0.19,0.821 ± 0.054
FC(F)(F)c1ccc(Nc2nc3ccc(Oc4ccnc(-c5ncc(C(F)(F)F)[nH]5)c4)cc3[nH]2)cc1 [Raf265 derivative],1.1,1.07 ± 0.014,1.2 ± 0.21,0.975 ± 0.12,1.11 ± 0.085,1.16 ± 0.085,0.912 ± 0.28,0.81 ± 0.44
Cc1cn(-c2cc(NC(=O)c3ccc(C)c(Nc4nccc(-c5cccnc5)n4)c3)cc(C(F)(F)F)c2)cn1 [Nilotinib (AMN-107)],0.808 ± 0.028,0.935 ± 0.041,0.9715 ± 0.005,0.973 ± 0.053,0.873 ± 0.054,0.708 ± 0.12,0.894 ± 0.028,1.04 ± 0.028
CC(C)n1nc(-c2cc3cc(O)ccc3[nH]2)c2c(N)ncnc21,0.86 ± 0.18,0.984 ± 0.037,0.698 ± 0.067,1.15 ± 0.085,0.557 ± 0.016,0.752 ± 0.0057,0.547 ± 0.061,0.636 ± 0.26

# From the supplement of paper PMC6522484
